Holding throughout (experiment): PBM; 200 nM protein, PBS
Conditions in all cases: dsDNA, one strand shown

The target of assay [1] is HOXA4 (Homo sapiens, UniProt Q00056 201-287, W262R).
Assay [2] concerns the target HOXC9 (Homo sapiens, UniProt P31274 178-260, K195R).
Assay [3] has as its target HOXA4 (Homo sapiens, UniProt Q00056 201-287, R217L).
Assay [4] concerns the target HOXC9 (Homo sapiens, UniProt P31274 178-260).
In assay [5] the target is HOXC9 (Homo sapiens, UniProt P31274 178-260, R193K).
Assay [6] addresses HOXA4 (Homo sapiens, UniProt Q00056 201-287).
In assay [7] the target is HOXC9 (Homo sapiens, UniProt P31274 178-260, R222W).
Assay [8] concerns the target HOXA4 (Homo sapiens, UniProt Q00056 201-287, W262F).
The target of assay [9] is T1, SIX6 (Homo sapiens, UniProt O95475 114-200, L167I).
T1 sequence: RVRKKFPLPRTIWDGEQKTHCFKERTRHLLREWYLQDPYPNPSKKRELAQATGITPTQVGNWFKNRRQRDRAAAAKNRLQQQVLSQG

The target of assay [10] is T2, SIX6 (Homo sapiens, UniProt O95475 114-200, T139Q).
T2 sequence: T1 sequence with T26Q, I54L

The target of assay [11] is HOXC10 (Homo sapiens, UniProt Q9NYD6 254-340).
Assay [12] concerns the target HOXC10 (Homo sapiens, UniProt Q9NYD6 254-340, K271E).
For assay [13], the target named is ALX4 (Homo sapiens, UniProt Q9H161 200-286).
Assay [14] deals with ALX4 (Homo sapiens, UniProt Q9H161 200-286, Q225E).
Assay [15] addresses T3, SIX6 (Homo sapiens, UniProt O95475 114-200, T165P).
T3 sequence: T1 sequence with T52P, I54L

In assay [16] the target is T4, SIX6 (Homo sapiens, UniProt O95475 114-200, L143M).
T4 sequence: T1 sequence with L30M, I54L

The target of assay [17] is PRRX1 (Homo sapiens, UniProt P54821 80-166, F113S).
For assay [18], the target named is HOXA2 (Homo sapiens, UniProt O43364 129-215, R185T).
For assay [19], the target named is HOXA2 (Homo sapiens, UniProt O43364 129-215, R185K).
Assay [20] deals with HOXA2 (Homo sapiens, UniProt O43364 129-215, Y150S).
Assay [21] addresses PRRX1 (Homo sapiens, UniProt P54821 80-166).
For assay [22], the target named is HOXA2 (Homo sapiens, UniProt O43364 129-215).
For assay [23], the target named is T5, PAX4 (Homo sapiens, UniProt O43316 9-242, R200K).
T5 sequence: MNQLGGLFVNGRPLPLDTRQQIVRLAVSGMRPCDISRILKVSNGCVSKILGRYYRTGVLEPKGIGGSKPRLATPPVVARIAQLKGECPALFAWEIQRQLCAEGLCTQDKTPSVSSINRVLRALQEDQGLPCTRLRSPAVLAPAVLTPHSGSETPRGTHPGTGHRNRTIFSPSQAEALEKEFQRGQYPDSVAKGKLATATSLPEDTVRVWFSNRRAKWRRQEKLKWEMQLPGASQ

Assay [24] has as its target T6, PAX4 (Homo sapiens, UniProt O43316 9-242).
T6 sequence: T5 sequence with K192R

For assay [25], the target named is T7, PAX4 (Homo sapiens, UniProt O43316 9-242, R200Q).
T7 sequence: T5 sequence with K192Q

Assay [26] deals with T8, PAX4 (Homo sapiens, UniProt O43316 9-242, F177V).
T8 sequence: T5 sequence with F169V, K192R

The target of assay [27] is T9, PAX4 (Homo sapiens, UniProt O43316 9-242, F177Y).
T9 sequence: T5 sequence with F169Y, K192R

The target in assay [28] is T10, PAX4 (Homo sapiens, UniProt O43316 9-242, R227W).
T10 sequence: T5 sequence with K192R, R219W

Residue numbers refer to the chain shown, from its start.

HOXC9 (Homo sapiens, UniProt P31274 178-260, R222W), sequence (P31274 178-260 R222W): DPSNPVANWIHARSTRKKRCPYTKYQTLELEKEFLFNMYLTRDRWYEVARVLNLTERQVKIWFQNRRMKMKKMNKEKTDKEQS
HOXA4 (Homo sapiens, UniProt Q00056 201-287, W262R), sequence (Q00056 201-287 W262R): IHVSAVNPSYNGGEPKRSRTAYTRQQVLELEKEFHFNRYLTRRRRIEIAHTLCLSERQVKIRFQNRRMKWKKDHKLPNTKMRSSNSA
HOXC9 (Homo sapiens, UniProt P31274 178-260, R193K), sequence (P31274 178-260 R193K): as the sequence (P31274 178-260 R222W) above, with R16K, W45R counted along it
HOXA4 (Homo sapiens, UniProt Q00056 201-287, R217L), sequence (Q00056 201-287 R217L): as the sequence (Q00056 201-287 W262R) above, with R17L, R62W counted along it
HOXC9 (Homo sapiens, UniProt P31274 178-260, K195R), sequence (P31274 178-260 K195R): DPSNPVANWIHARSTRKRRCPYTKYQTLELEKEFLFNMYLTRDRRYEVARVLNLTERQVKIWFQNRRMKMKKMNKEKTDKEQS
HOXA4 (Homo sapiens, UniProt Q00056 201-287, W262F), sequence (Q00056 201-287 W262F): as the sequence (Q00056 201-287 W262R) above, with R62F counted along it
HOXA4 (Homo sapiens, UniProt Q00056 201-287), sequence (Q00056 201-287): as the sequence (Q00056 201-287 W262R) above, with R62W counted along it
HOXC9 (Homo sapiens, UniProt P31274 178-260), sequence (P31274 178-260): as the sequence (P31274 178-260 R222W) above, with W45R counted along it
ALX4 (Homo sapiens, UniProt Q9H161 200-286, Q225E), sequence (Q9H161 200-286 Q225E): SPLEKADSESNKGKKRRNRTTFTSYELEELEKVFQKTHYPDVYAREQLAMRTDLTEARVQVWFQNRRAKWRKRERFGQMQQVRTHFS
ALX4 (Homo sapiens, UniProt Q9H161 200-286), sequence (Q9H161 200-286): as the sequence (Q9H161 200-286 Q225E) above, with E26Q counted along it
HOXC10 (Homo sapiens, UniProt Q9NYD6 254-340, K271E), sequence (Q9NYD6 254-340 K271E): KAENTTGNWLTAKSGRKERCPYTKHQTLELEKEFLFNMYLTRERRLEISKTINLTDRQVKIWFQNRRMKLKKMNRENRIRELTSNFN
PRRX1 (Homo sapiens, UniProt P54821 80-166, F113S), sequence (P54821 80-166 F113S): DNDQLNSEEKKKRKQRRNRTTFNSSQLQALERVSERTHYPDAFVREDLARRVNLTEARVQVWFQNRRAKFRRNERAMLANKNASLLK
HOXA2 (Homo sapiens, UniProt O43364 129-215, R185K), sequence (O43364 129-215 R185K): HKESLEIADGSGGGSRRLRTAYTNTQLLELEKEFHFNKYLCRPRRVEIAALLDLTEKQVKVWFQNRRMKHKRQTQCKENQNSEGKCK
HOXA2 (Homo sapiens, UniProt O43364 129-215, Y150S), sequence (O43364 129-215 Y150S): as the sequence (O43364 129-215 R185K) above, with Y22S, K57R counted along it
HOXC10 (Homo sapiens, UniProt Q9NYD6 254-340), sequence (Q9NYD6 254-340): as the sequence (Q9NYD6 254-340 K271E) above, with E18K counted along it
PRRX1 (Homo sapiens, UniProt P54821 80-166), sequence (P54821 80-166): as the sequence (P54821 80-166 F113S) above, with S34F counted along it
HOXA2 (Homo sapiens, UniProt O43364 129-215, R185T), sequence (O43364 129-215 R185T): as the sequence (O43364 129-215 R185K) above, with K57T counted along it
HOXA2 (Homo sapiens, UniProt O43364 129-215), sequence (O43364 129-215): as the sequence (O43364 129-215 R185K) above, with K57R counted along it

With CCCGAGGG, the binding signal with HOXA4 [1] was 9.81 upbm affinity estimate (log intensity, higher = more binding, comparable within an allelic series); with HOXC9 [2], 9.47 upbm affinity estimate (log intensity, higher = more binding, comparable within an allelic series); with HOXA4 [3], 9.62 upbm affinity estimate (log intensity, higher = more binding, comparable within an allelic series); with HOXC9 [4], 9.55 upbm affinity estimate (log intensity, higher = more binding, comparable within an allelic series); with HOXC9 [5] it was 9.54 upbm affinity estimate (log intensity, higher = more binding, comparable within an allelic series); with HOXA4 [6] it was 9.66 upbm affinity estimate (log intensity, higher = more binding, comparable within an allelic series). The binding signal with HOXC9 [7] was 9.61 upbm affinity estimate (log intensity, higher = more binding, comparable within an allelic series); in the assay with HOXA4 [8], 9.77 upbm affinity estimate (log intensity, higher = more binding, comparable within an allelic series).

For AGTGATCC, the binding signal was 11.1 upbm affinity estimate (log intensity, higher = more binding, comparable within an allelic series) in the assay with SIX6 [9] and 11.2 upbm affinity estimate (log intensity, higher = more binding, comparable within an allelic series) in the assay with SIX6 [10].

As to GCCAAGCC, the binding signal with HOXA4 [1] is 9.84 upbm affinity estimate (log intensity, higher = more binding, comparable within an allelic series); with HOXC10 [11], 10.1 upbm affinity estimate (log intensity, higher = more binding, comparable within an allelic series); with HOXA4 [3] it was 9.8 upbm affinity estimate (log intensity, higher = more binding, comparable within an allelic series); with HOXA4 [6], 9.92 upbm affinity estimate (log intensity, higher = more binding, comparable within an allelic series); in the assay with HOXC10 [12], 10 upbm affinity estimate (log intensity, higher = more binding, comparable within an allelic series); in the assay with HOXA4 [8] it was 9.89 upbm affinity estimate (log intensity, higher = more binding, comparable within an allelic series).

As to GCCTCCCA, the binding signal is 9.78 upbm affinity estimate (log intensity, higher = more binding, comparable within an allelic series) with HOXA4 [1]; 9.58 upbm affinity estimate (log intensity, higher = more binding, comparable within an allelic series) in the assay with HOXC9 [2]; 8.34 upbm affinity estimate (log intensity, higher = more binding, comparable within an allelic series) in the assay with ALX4 [13]; 8.34 upbm affinity estimate (log intensity, higher = more binding, comparable within an allelic series) with ALX4 [14]; 9.83 upbm affinity estimate (log intensity, higher = more binding, comparable within an allelic series) with HOXA4 [3]; 9.69 upbm affinity estimate (log intensity, higher = more binding, comparable within an allelic series) in the assay with HOXC9 [4]. For the same sequence, the binding signal is 9.59 upbm affinity estimate (log intensity, higher = more binding, comparable within an allelic series) with HOXC9 [5]; 9.75 upbm affinity estimate (log intensity, higher = more binding, comparable within an allelic series) with HOXA4 [6]; 9.65 upbm affinity estimate (log intensity, higher = more binding, comparable within an allelic series) with HOXC9 [7]; 9.77 upbm affinity estimate (log intensity, higher = more binding, comparable within an allelic series) in the assay with HOXA4 [8].

In the case of GATCCCCC, the binding signal is 9.9 upbm affinity estimate (log intensity, higher = more binding, comparable within an allelic series) with HOXA4 [1]; 9.3 upbm affinity estimate (log intensity, higher = more binding, comparable within an allelic series) with SIX6 [15]; 9.87 upbm affinity estimate (log intensity, higher = more binding, comparable within an allelic series) in the assay with HOXA4 [3]; 11.1 upbm affinity estimate (log intensity, higher = more binding, comparable within an allelic series) in the assay with SIX6 [10]; 9.93 upbm affinity estimate (log intensity, higher = more binding, comparable within an allelic series) in the assay with HOXA4 [6]; 9.82 upbm affinity estimate (log intensity, higher = more binding, comparable within an allelic series) with HOXA4 [8].

GGATCACA: the binding signal in the assay with SIX6 [9] is 11.1 upbm affinity estimate (log intensity, higher = more binding, comparable within an allelic series); in the assay with SIX6 [16], 10.9 upbm affinity estimate (log intensity, higher = more binding, comparable within an allelic series); in the assay with SIX6 [10] it was 11.2 upbm affinity estimate (log intensity, higher = more binding, comparable within an allelic series).

In the case of AGGGATCA, the binding signal with SIX6 [9] is 11.1 upbm affinity estimate (log intensity, higher = more binding, comparable within an allelic series); with SIX6 [10] it was 11.1 upbm affinity estimate (log intensity, higher = more binding, comparable within an allelic series).

For the sequence CAGGAAGG, the binding signal in the assay with HOXA4 [1] is 9.86 upbm affinity estimate (log intensity, higher = more binding, comparable within an allelic series); with PRRX1 [17], 9.25 upbm affinity estimate (log intensity, higher = more binding, comparable within an allelic series); in the assay with HOXA2 [18], 6.96 upbm affinity estimate (log intensity, higher = more binding, comparable within an allelic series); with HOXA4 [3], 9.68 upbm affinity estimate (log intensity, higher = more binding, comparable within an allelic series); with HOXA2 [19], 10.3 upbm affinity estimate (log intensity, higher = more binding, comparable within an allelic series); in the assay with HOXA4 [6], 9.59 upbm affinity estimate (log intensity, higher = more binding, comparable within an allelic series). In addition, the binding signal is 10.4 upbm affinity estimate (log intensity, higher = more binding, comparable within an allelic series) with HOXA2 [20]; 9.73 upbm affinity estimate (log intensity, higher = more binding, comparable within an allelic series) in the assay with HOXA4 [8]; 8.96 upbm affinity estimate (log intensity, higher = more binding, comparable within an allelic series) in the assay with PRRX1 [21]; 7.14 upbm affinity estimate (log intensity, higher = more binding, comparable within an allelic series) in the assay with HOXA2 [22].

On to ACCTTCGC, for which the binding signal with HOXA4 [1] was 9.98 upbm affinity estimate (log intensity, higher = more binding, comparable within an allelic series); with ALX4 [13] it was 8.16 upbm affinity estimate (log intensity, higher = more binding, comparable within an allelic series); in the assay with ALX4 [14], 8.2 upbm affinity estimate (log intensity, higher = more binding, comparable within an allelic series); with HOXA4 [3], 9.99 upbm affinity estimate (log intensity, higher = more binding, comparable within an allelic series); with HOXA4 [6], 9.8 upbm affinity estimate (log intensity, higher = more binding, comparable within an allelic series); with HOXA4 [8], 10.1 upbm affinity estimate (log intensity, higher = more binding, comparable within an allelic series).

GACCCTCC: the binding signal is 9.82 upbm affinity estimate (log intensity, higher = more binding, comparable within an allelic series) with HOXA4 [1]; 9.64 upbm affinity estimate (log intensity, higher = more binding, comparable within an allelic series) with HOXC9 [2]; 9.94 upbm affinity estimate (log intensity, higher = more binding, comparable within an allelic series) with HOXA4 [3]; 9.69 upbm affinity estimate (log intensity, higher = more binding, comparable within an allelic series) with HOXC9 [4]; 9.67 upbm affinity estimate (log intensity, higher = more binding, comparable within an allelic series) with HOXC9 [5]; 9.94 upbm affinity estimate (log intensity, higher = more binding, comparable within an allelic series) in the assay with HOXA4 [6]. Besides, the binding signal with HOXC9 [7] was 9.65 upbm affinity estimate (log intensity, higher = more binding, comparable within an allelic series); in the assay with HOXA4 [8] it was 9.9 upbm affinity estimate (log intensity, higher = more binding, comparable within an allelic series).

GCACCACC: the binding signal with HOXA4 [1] is 9.87 upbm affinity estimate (log intensity, higher = more binding, comparable within an allelic series); in the assay with PAX4 [23] it was 9.27 upbm affinity estimate (log intensity, higher = more binding, comparable within an allelic series); with PAX4 [24], 9.29 upbm affinity estimate (log intensity, higher = more binding, comparable within an allelic series); in the assay with HOXA4 [3], 9.72 upbm affinity estimate (log intensity, higher = more binding, comparable within an allelic series); in the assay with PAX4 [25] it was 9.35 upbm affinity estimate (log intensity, higher = more binding, comparable within an allelic series); with PAX4 [26], 9.29 upbm affinity estimate (log intensity, higher = more binding, comparable within an allelic series). The binding signal was 9.72 upbm affinity estimate (log intensity, higher = more binding, comparable within an allelic series) with HOXA4 [6]; 9.28 upbm affinity estimate (log intensity, higher = more binding, comparable within an allelic series) with PAX4 [27]; 9.35 upbm affinity estimate (log intensity, higher = more binding, comparable within an allelic series) in the assay with PAX4 [28]; 9.79 upbm affinity estimate (log intensity, higher = more binding, comparable within an allelic series) with HOXA4 [8].

(Values after publication PMC11006913.)
